Screens deposited in PubChem BioAssay by National Center for Advancing Translational Sciences (NCATS).
HPGD inh = blocks human HPGD enzyme activity | 150,000 compounds, 4.3% hits | P15428 | purified HPGD, NADH fluorescence kinetic, PGE2 substrate | Potency, µM, for inactives: at the top dose activity change, negative = inhibition, hits mostly inhibitors; note: potency is the fitted concentration of half-maximal effect
Target sequence (P15428 whole entry, looked up): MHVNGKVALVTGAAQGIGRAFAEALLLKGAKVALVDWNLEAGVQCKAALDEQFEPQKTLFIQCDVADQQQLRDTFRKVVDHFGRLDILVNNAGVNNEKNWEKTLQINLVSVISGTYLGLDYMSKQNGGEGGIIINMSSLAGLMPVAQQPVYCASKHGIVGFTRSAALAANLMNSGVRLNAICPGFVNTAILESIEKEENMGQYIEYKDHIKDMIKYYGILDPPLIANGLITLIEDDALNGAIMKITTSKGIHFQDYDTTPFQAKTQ
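NADH formation kinetics: reaction with 30 uM PGE2 and 1 mM NAD+ (final), 20 nM enzyme, Tris-HCl pH 8 with Tween 20, after 15 min compound preincubation at room temperature. Fluorescence change, last versus first of five reads.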
ALDH1A1 block = inhibitors of human aldehyde dehydrogenase 1A1 | P00352 | Purified ALDH1A1, NADH fluorescence, propionaldehyde substrate | Potency, µM (doses to about 75.3 µM), for inactives: at the highest dose activity, negative = inhibition, usual class: inhibitors | 220,000 compounds, 7.3% hits;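 note: potency is the fitted concentration of half-maximal effect; plate controls were no enzyme wells and a reference inhibitor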
PNC inhibitor = inhibitors of perinucleolar compartment assembly | PC3M PTB-GFP, PNC prevalence imaging, 16 h; active compounds read low | activity change (PNC), negative = inhibition, % at 10 µM | 140,000 compounds, 3.1% hits;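 active = readout at or below -70, meaning at least 70% loss of cells showing the perinucleolar compartment, a nuclear body marking cancer cells; inconclusive = readout between -30 and a set limit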;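 note: plate controls were DMSO wells for no effect and camptothecin positive control wells for full effect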
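Compounds are pinned in duplicate onto adhered PC3M cells stably expressing GFP-tagged PTB and incubated 16 h at 37 C. Cells are then fixed, nuclei stained with Hoechst, and PNC-positive cells counted.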
IMPase cell inh = cell-permeable inhibitors of inositol monophosphatase (IMPase); P97697; CHO-M1 cells, IP1 accumulation, HTRF TR-FRET ratio; inhibition (IP1 accumulation), % at 46.1 µM; 120,000 tested, under 10 active; active = well fitted curve in the direction sought with a large enough effect in the signal ratio, not every such curve was filed as active; inconclusive = small, poorly fitted or top-dose-only effect, or a change in a side signal; inactive = no such curve, though single readings can be large or run the other way; the % refers to the signal ratio;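 note: cells stimulated with carbachol in lithium chloride buffer; plate controls were DMSO basal wells for no effect and reference inhibitor wells for full effect; higher means more IMPase inhibition seen as more IP1 and lower FRET ratio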
Target sequence (P97697 whole entry, looked up): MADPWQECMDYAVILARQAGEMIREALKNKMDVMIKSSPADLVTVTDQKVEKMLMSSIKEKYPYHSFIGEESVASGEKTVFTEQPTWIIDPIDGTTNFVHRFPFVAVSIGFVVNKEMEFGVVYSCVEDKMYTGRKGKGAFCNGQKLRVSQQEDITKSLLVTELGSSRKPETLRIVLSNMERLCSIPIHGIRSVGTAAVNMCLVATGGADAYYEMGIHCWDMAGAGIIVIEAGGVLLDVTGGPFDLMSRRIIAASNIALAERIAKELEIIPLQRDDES
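In this qHTS, compounds (final up to 46 uM) act on CHO-M1 cells that are then activated through the M1 receptor with carbachol, in pH 7.4 buffer containing 50 mM LiCl, for 30 min. IP1 accumulation is quantified by the IP-One immunoassay.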
ALOX12 inhib = blocks human 12-lipoxygenase activity | P18054 | purified 12-hLO, xylenol orange hydroperoxide absorbance | Potency, µM (highest dose often 57.1 µM), inactives show top-dose activity change, negative = inhibition, actives largely listed as inhibitors | 150,000 compounds, 0.12% hits | AID 1452; active = well fitted curve in the direction sought with a large enough effect; inconclusive = small, poorly fitted or top-dose-only effect, or another doubt; inactive = no such curve, though single readings can be large; an effect the other way counts as inactive or inconclusive; note: potency is the fitted concentration of half-maximal effect; nearly all actives have a fitted effect of over 55% in size
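Xylenol orange chromogenic assay: hydroperoxide from 12hLO oxidises Fe(II), giving red-shifted Fe(III)-XO absorbance. Conditions: 150 nM enzyme, 40 uM arachidonic acid, 25 mM Hepes pH 7.0, 0.01% Triton X-100, 30 min, room temperature.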
IMPase Li cell = membrane-permeable IMPase blocker, potentiated with lithium. CHO-M1 cells, IP1 TR-FRET (IP-One), carbachol + lithium. 210,000 compounds, 0.35% hits. Potency, µM (titrated, usually from 59.4 µM), for inactives: at the highest dose activity, negative = IMPase inhibition, actives largely listed as inhibitors. AID 1457; active = well fitted curve in the direction sought with a large enough effect; inconclusive = small, poorly fitted or top-dose-only effect, or another doubt; inactive = no such curve, though single readings can be large; an effect the other way counts as inactive or inconclusive;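 note: IP1 builds up when IMPase is blocked and the TR-FRET signal falls; potency is the fitted concentration of half-maximal effect; plate controls were basal vehicle for no effect and high inhibitor control for full effect; nearly all actives have a fitted effect of over 50% in size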
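Steps: plate 2000 CHO-M1 cells per well and culture 16–30 h; add compound and lithium; incubate 30 min, 37C; add d2-IP1 tracer and Eu cryptate anti-IP1 antibody in lysis buffer; read after 10 min at room temperature.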
Starred values were filed as active, the others as inactive; i = inactive; ? = inconclusive; · = not tested or not shown; [ ] = dose if it differs, or a comment. An excerpt weighted towards active compounds, which were near 11% of everything screened. Unless noted, calls come from the whole dose curve; as a rule, active = well fitted inhibition curve with a large enough effect (not every such curve was filed as active); inconclusive = small, poorly fitted or top-dose-only effect, or another doubt; inactive = no such curve, though single readings can be large or run the other way. Unless noted, % is set by controls: 0 for no effect and ±100 for the full control effect.

SMILES	HPGD inh	ALDH1A1 block	PNC inhibitor	IMPase cell inh	ALOX12 inhib	IMPase Li cell
COc1cc(/C=N/N2C(=O)C3C4C=CC(CC4)C3C2=O)ccc1O (configuration not stated)	·	14µM*	·	·	·	23%
CC(C)CC(=O)NC(=S)NNC(=O)c1ccc(NC(=O)C2CCCCC2)cc1	-17%	-5%	32	·	0%	-2%
Cc1noc(C)c1C(=O)Nc1sc2c(c1C(N)=O)CCCCC2	?	7.9µM*	?	7	-6%	13%[38.3 µM]
CC(=O)c1ccc(NS(=O)(=O)Cc2ccccc2)cc1	25µM*	-4%	21	1	-3%	-2%[38.3 µM]
CCCOc1ccc(C(=O)N2CCCc3ccccc32)cc1	16µM*	6.3µM*	?	-6	-4%	26%[38.3 µM]
CC1=C(C(=O)c2ccccc2)C(c2cccc([N+](=O)[O-])c2)NC(=S)N1 (configuration not stated)	·	1.1µM*	·	·	·	11%
CCCC(=O)OC1(C(=O)CO)CCC2C3CCC4=CC(=O)CCC4(C)C3C(O)CC21C (configuration not stated)	1%	15%	·	·	-4%[0.00818 µM]	14%
N#Cc1ccc(C(=O)Nc2cc(S(=O)(=O)Nc3ccc(Cl)cc3)ccc2N2CCCCC2)cc1	3%	?	-9	·	2%	4%
O=C1C=C(c2ccccc2)C[C@H](c2cccs2)[C@H]1n1nnc([N+](=O)[O-])n1	-20%	10µM*	-29	5	-9%	7%
COC(=O)C1=C(C)N=C2SC(C#N)=C(N)N2C1c1cccc(OC)c1 (configuration not stated)	-10%	13µM*	25	0	-7%	26%[38.3 µM]
COC(=O)c1cc(Cl)c(NC(=O)/C=C/c2ccc(OC)c(OC)c2)cc1OC	?	?	-3	-8	1%	10µM*
CC[C@@H](C)[C@H](NC(=O)OC(C)(C)C)c1nnc(S(=O)(=O)Cc2cc(C)ccc2C)o1	·	4%	2	18	-2%	·
Cc1cc2nc(-c3ccc(NC(=O)c4ccc(OCC(C)C)cc4)cc3)oc2cc1C	·	·	·	-13	·	·
O=C(Oc1ccc(-c2ccccc2)cc1)N1CCCCC1	-28%	0%	-20	19	-7%	-7%[38.3 µM]
Cc1onc(-c2ccccc2Cl)c1C(=O)NCc1ccccc1	-13%	2%	-14	0	-1%	28%[38.3 µM]
Cc1nnc(NC(=O)CSc2nnc(Cc3cccn3C)n2C)s1	-9%	22µM*	-95*	12	-3%	-26%[38.3 µM]
CCOC(=O)CC(=O)CSc1nc2c(sc(=S)n2-c2ccc(OCC)cc2)c(=O)[nH]1	-20%	?	-8	·	-14%	2%
O=c1[nH]ncc(N2CCCCC2)c1Cl	-9%	-4%	7	·	1%	-3%
Nc1nc(SCC(=O)Nc2ccccc2)[nH]c(=O)c1-c1ccccc1	1%	-2%	1	5	1%	-10%[38.3 µM]
Cc1ccc(OCCSc2nc3ccccc3n2CCC(=O)O)cc1C	·	·	·	-12	·	·
O=C(O)CCCCCN1C(=O)/C(=C/c2ccncc2)SC1=S	-17%	-15%	?	·	0%	7%
Cc1ccc(OCC(=O)NCc2ccco2)cc1C	20µM*	?	?	-3	-9%	10%[38.3 µM]
CC(C)CO/N=C1/C[C@@H](O)[C@@H](O)[C@@H]2[C@@H]3C(=O)N(Cc4ccccc4)C(=O)[C@H]3CC[C@@H]12	·	9%[13.5 µM]	·	·	·	·
CCCCC(C=O)CC (configuration not stated)	-9%	-8%	·	·	-1%	7%
